Source: PubChem
HCV inh: blocks hepatitis C virus; Huh7.5.1 HCVcc-Cre infection, luciferase reporter, 44 h; Potency, µM (highest dose often 41.8 µM), inactives show top-dose activity change, negative = inhibition, actives largely listed as inhibitors; 340,000 tested, 3.4% active; AID 651820; note: potency is the fitted concentration of half-maximal effect
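Seed cells (1,000/well) for 4 h; treat with compound and infect with HCVcc-Cre, moi about 0.5. Incubate 44 h, then detect luciferase activity.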
VACV Venus inh: inhibitors of vaccinia virus (Venus reporter). Vaccinia virus Venus reporter expression, fluorescence. 330,000 tested, 0.46% active. Potency, µM (highest dose often 36.5 µM), for the others: at the top dose activity change, negative = inhibition, hits mostly inhibitors; calls by dose curve; tested in A549 cells; note: potency is the fitted concentration of half-maximal effect; nearly all actives have a fitted effect of over 30% in size
FMDV antiviral: foot and mouth disease virus antiviral activity; Potency, µM (titrated, usually from 57.9 µM), for inactives: at the top dose activity change, negative = inhibition, actives largely listed as inhibitors; AID 1159524; 410,000 tested, 1.2% active; FMDV antiviral cell-based qHTS; calls by dose curve; tested in HEK293T cells; note: read-out not given here; potency is the fitted concentration of half-maximal effect; nearly all actives have a fitted effect of over 45% in size
HCMV antiviral: inhibitors of human cytomegalovirus; 410,000 tested, 4.5% active; HFF cells, HCMV-luciferase reporter, 72 h; hits give low values; activity change, negative = inhibition, % at 57.5 µM; in the data active = activity change below about -60%; inconclusive = no clear call, values can overlap the other calls; inactive = above about -39%
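Screen run at 2 compound doses on HFFs infected with reporter HCMV, MOI 1 PFU/cell. Luciferase activity from cell lysates at 72 h post infection gave inhibition relative to buffer-only and Salinomycin wells.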
Vaccinia mCherry: vaccinia inhibition (mCherry reporter); Potency, µM (series often up to 36.5 µM), inactives show top-dose activity change, negative = inhibition, usual class: inhibitors; 310,000 tested, 0.63% active; Vaccinia virus mCherry reporter infection, fluorescence; calls by dose curve; tested in A549 cells; note: potency is the fitted concentration of half-maximal effect; nearly all actives have a fitted effect of over 35% in size
Sm TGR inh: inhibitors of Schistosoma mansoni thioredoxin glutathione reductase; AID 485364; Potency, µM (doses to about 114 µM), without a hit: at the highest dose activity change, negative = inhibition, actives largely listed as inhibitors; Q962Y6; 360,000 tested, 3% active; purified TGR, DTNB reduction, TNB absorbance 405 nm; note: potency is the fitted concentration of half-maximal effect; nearly all actives have a fitted effect of over 60% in size
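TGR 20 nM + NADPH 100 uM (dispensed conc.), cpd preinc 15 min RT; start with NADPH (500 uM addition) then DTNB (15 mM addition). Kinetic TNB absorbance, 405 nm filter. Four-parameter Hill fit across titration.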
* = called active by the depositor; i = inactive; ? = inconclusive; / = no result shown; ! = repeats disagree; [ ] = remark or other dose. Hits are enriched below; roughly 9.3% of the tested compounds scored in any of these assays. Unless noted, calls come from the whole dose curve; as a rule, active = well fitted curve in the direction sought with a large enough effect; inconclusive = small, poorly fitted or top-dose-only effect, or another doubt; inactive = no such curve, though single readings can be large; an effect the other way counts as inactive or inconclusive. % is set by controls: 0 for no effect and ±100 for the full control effect.

SMILES	HCV inh	VACV Venus inh	FMDV antiviral	HCMV antiviral	Vaccinia mCherry	Sm TGR inh
CCOC(=O)c1cc2c(=O)n3cccc(C)c3nc2n(Cc2ccco2)c1=NC(=O)c1cccnc1	?	-17.9%	9.3%	-9.5	-15.1%	5.62µM*
O=C1C=C(Nc2ccccc2O)c2ccccc2C1=O	?	?	?	-93.4*	5.01µM*	-35.2%
CC(=O)Nc1nc(C)c(-c2csc(Nc3ccccn3)n2)s1	10µM*	?	6.3%	0.0	?	11.6%
Cc1ccc(NC(=O)c2ccc(OCc3c(C)noc3C)cc2)cc1C	4.47µM*	-27.7%	31.6µM*	?	-18.8%	/
COc1ccc(Cl)cc1N(CC(=O)NC(C)(C)C)S(=O)(=O)c1ccc(C)c([N+](=O)[O-])c1	1.1%	-15.5%	-11.4%	-76.3*	-7.0%	-22.6%
O=C(Nc1cc(Sc2ccccn2)cc([N+](=O)[O-])c1)c1cccc(Cl)c1	8.91µM*	?	25.1µM*	?	i	-2.6%
CC(C)[C@H](NS(=O)(=O)c1cccc(C(F)(F)F)c1)C(=O)OCC(=O)NC(=O)NCc1ccco1	11.2µM*	-10.7%	-10.7%	4.9	-15.2%	/
CC(C)Cc1nc(N2CCCCC2)c(C#N)c2c1CCC2	-20.2%	-0.6%	-18.2%	24.3	2.3%	0.0%
Clc1ccc(OCc2nc(-c3ccccn3)no2)c(Br)c1	?	-11.1%	-47.9%	-60.6*	-6.6%	-14.9%
CC(=O)O[C@H]1CC(C)(C)C(=C=C/C(C)=C/C=C/C(C)=C/C=C/C=C(C)/C=C/C=C(\C)C(=O)C[C@@]23O[C@]2(C)C[C@@H](O)CC3(C)C)[C@](C)(O)C1	-13.1%[8.37 µM]	-8.0%	-21.0%	/	?	3.16µM*
O=C1[C@@H]2C(c3cccnc3)=NO[C@@H]2C(=O)N1c1ccc(Br)cc1	15.1%	-12.7%	2.0%	11.7	-18.7%	3.55µM*
C=CCN1C(=O)c2ccccc2Sc2ccc(C(=O)N3CCC4(CC3)OCCO4)cc21	?	/	-29.9%	-66.1*	/	9.1%
CCc1cccc(CC)c1NC(=O)COC(=O)c1ccccc1-c1nc2ccccc2s1	6.0%	-15.0%	-17.2%	1.1	-19.1%	-2.1%
Cn1nc(C(F)(F)F)c(-c2cccc(C(F)(F)F)c2)c1NC(=O)c1cccnc1	-1.3%	/	-21.7%	-78.4*	/	0.8%
O=C(CCCn1c(=O)[nH]c2ccc(Br)cc2c1=O)NCc1ccc(Cl)cc1	-0.9%	14.5%	-20.6%	-10.8	-14.8%	2.6%
C/C(=N\NC(=O)c1c(Cl)cnn1C)c1cccc(NC(=O)COc2ccccc2)c1	?	-28.0%	?	?	-26.9%	-1.3%
CCOC(=O)c1c(C)[nH]c(C)c1S(=O)(=O)N(C)CC(=O)N1CCN(c2ccc(Cl)cc2)CC1	/	-14.1%	-3.0%	-21.9	-22.5%	0.9%
COc1cc(OC)cc(-c2c(C#Cc3ccsc3)c3cc(-c4ccc(C(N)=O)cc4)ccc3n2C)c1	?	-19.6%	-18.6%	22.3	-7.3%	28.2µM*
COc1ccc(-c2c(C#N)c(N)nc3sc(C(=O)c4ccc(C)cc4)c(N)c23)cc1	?	-7.8%	-11.3%	-29.3	-5.3%	9.2%
NS(=O)(=O)c1ccc(N/N=C/c2cn(-c3ccccc3)nc2-c2cccs2)cc1	1.78µM*	?	-25.3%	-76.6*	-19.9%	-4.7%
Cc1cc(C)nc(S/C=C/C(=O)c2ccccc2F)n1	?	-11.7%	8.91µM*	-28.1	i	0.562µM*
CCOC(=O)c1noc2ncn(CC(=O)Nc3cc(Cl)ccc3OC)c(=O)c12	/	-1.1%	0.0%	4.2	-2.0%	5.6%
CCc1ccc(N2C(=O)C(Cl)=C(N3CCOCC3)C2=O)cc1	32.4%	-9.2%	-6.9%	-10.5	-24.5%	4.3%
O=C(C1=C(O)C(=O)N(CCN2CCOCC2)C1c1cccs1)c1cc2ccccc2o1 (configuration not stated)	10.4%	/	28.3%	/	/	/
COc1ccc(-c2ccc(OC)c(OC)c2OC)c(OC)c1OC	11.5%	-19.0%	0.0%	2.3	-2.7%	/
SMILES	HCV inh	VACV Venus inh	FMDV antiviral	HCMV antiviral	Vaccinia mCherry	Sm TGR inh
Cc1ccccc1C(=O)NNC(=S)NC(=O)c1ccc(Cl)cc1Cl	0.562µM*	?	/	?	-29.3%	-6.7%
C=CCOC(=O)c1cc(-c2ccc(/C=C3\C(=O)NC(=O)C(C#N)=C3C)o2)ccc1Cl	4.9%	-4.9%	?	1.9	-12.9%	7.94µM*
Cn1c(SCC(=O)N/N=C/c2cc([N+](=O)[O-])ccc2O)nnc1-c1ccccc1	16.2%	-13.5%	-3.9%	-10.1	-17.9%	0.8%
CCn1c(SCC(=O)N/N=C/C=C/c2ccco2)nnc1-c1ccc(OC)cc1	0.1%	-10.3%	-25.7%	?	?	31.6µM*
CCOc1ccc(C(=O)NC(=S)Nc2ccccc2N2CCC(C)CC2)cc1[N+](=O)[O-]	?	-8.9%	?	-96.8*	/	8.0%
CCOc1cc(C(=O)OCc2cc(=O)n3nc(C4CC4)sc3n2)cc(OCC)c1OCC	/	-5.3%	-27.5%	14.2	14.7%	-4.4%
C/C(=N\NC(=O)Cn1c(-c2ccccn2)nc2ccccc21)c1ccccc1	?	-14.5%	-22.4%	13.8	i	6.0%
CCOC(=O)N1CCN(C2=Nc3cccc4cccc2c34)CC1	-30.3%	2.1%	/	-16.7	-1.9%	-8.7%
COc1cc(-c2nc(S(=O)(=O)c3ccc(C)cc3)c(N(C)C)o2)cc(OC)c1OC	?	-23.9%	9.1%	85.8	-10.1%	17.8µM*
C=C(C)COc1ccc(-c2n[nH]c(C)c2Oc2ccccc2OC)c(O)c1	31.6µM*	?	-26.7%	-19.9	/	1.0%
CC(C)(CC(=O)O)CC(=O)N1CCN(c2nc3ccc(Cl)cc3s2)CC1	9.0%	/	3.1%	/	/	-7.6%
O=C1CS(=O)(=O)C2(C(=O)Nc3ccccc32)N1c1cccc(Cl)c1 (configuration not stated)	/	-2.6%	-25.4%	-3.2	8.2%	2.3%
COc1ccc(OCc2cc(/C=N\NC(=O)c3ccccc3)ccc2OC)cc1	?	-12.1%	8.8%	?	-5.5%	1.1%
O=c1[nH][nH]c(C(F)(F)F)c1C=NCc1cccs1	-4.9%	/	-25.9%	-65.2*	/	-3.4%
O=C1NCCc2c1[nH]c1ccccc21	-20.5%	-16.5%	3.0%	23.4	-14.4%	-0.5%
COc1ccc(CCn2cc(C#N)c(=O)[nH]c2=O)cc1OC	0.9%	-4.3%	1.5%	-10.2	-0.5%	14.4%
COC(=O)c1ccccc1NC(=O)c1noc2c1CSc1ccccc1-2	/	-9.3%	15.1%	-13.8	-3.5%	3.55µM*
O=C(COc1ccc([N+](=O)[O-])cc1)N1CCC(c2nc3ccccc3s2)CC1	/	-26.4%	?	-61.1*	-22.8%	?
COCc1ccc([C@@H]2C[C@H]3CN(Cc4cccnc4)C(=O)[C@]34CCCN24)o1	8.8%	/	-0.3%	-36.6	/	44.7µM*
COc1cc(CC(=O)Nc2cccc(C(F)(F)F)c2)cc(OC)c1OC	?	-16.0%	?	-71.2*	-18.7%	2.3%
CC1CCC(NC(=O)c2ccc3c(c2)N(Cc2ccccc2)C(=O)c2ccccc2S3(=O)=O)CC1 (configuration not stated)	/	-14.3%	29.1%	?	-12.8%	-13.3%
CCCc1nc(NCCO)c(C#N)c2c1CCCC2	?	-10.2%[7.34 µM]	-27.4%	-7.7	i[7.34 µM]	-3.2%
O=C(NCc1ccco1)C1CCN(S(=O)(=O)N2CCOCC2)CC1	14.2%	/	-0.8%	1.3	/	50.1µM*
Cc1c(Cl)cn2c(=O)cc(CN3CCN(c4ccc(F)cc4)CC3)nc2c1Cl	/	/	/	/	/	50.1µM*
Cc1ccc(-n2nnnc2SCC(=O)c2cc(C)n(-c3cc(C)on3)c2C)c(C)c1	?	-15.4%	/	-36.6	?	-24.0%
